Common to all, as to conditions: mRNA level, 48 h; actives raise or lower the signal
Read-out in assay [1]: Tumor necrosis factor receptor superfamily member 6 (Homo sapiens) (UniProt P25445)
Put plainly: LTEA_HepaRG_FAS: Life Technologies and Expression Analysis (LTEA) Assay for Fas cell surface death receptor (FAS) using HepaRG (AID 2283447). An outline of the steps:
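Differentiated human HepaRG cells, pre-cultured 48 h, were exposed in duplicate for 48 h to 8-point half-log concentrations (top 100 uM, 0.5% DMSO) in serum-free induction medium; FAS mRNA measured by qRT-PCR, normalized to ACTB/GAPDH/POLR2A, bidirectional fit versus DMSO.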

Read-out in assay [2]: Fatty acid synthase (Homo sapiens) (UniProt P49327)
Put plainly: LTEA_HepaRG_FASN: Life Technologies and Expression Analysis (LTEA) Assay for Fatty Acid Synthase (FASN) using HepaRG (AID 2283448). An outline of the steps:
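Transcript-level assay: HepaRG liver cells are treated for 48 h across an eight-point range topping at 100 uM, and FASN mRNA, normalized to three housekeeping genes, is compared with DMSO controls in both directions.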

Read-out in assay [3]: Cyclin D2 (CCND2), CCND2 (gene 894)
The assay can be described thus: LTEA_HepaRG_CCND2: Life Technologies and Expression Analysis (LTEA) Assay for Cyclin D2 (CCND2) using HepaRG (AID 2283449).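 Also: CCND2 transcript measured by TaqMan qRT-PCR and normalised to three housekeeping genes.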 An outline of the steps:
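Differentiated human HepaRG cells were exposed for 48 h in serum-free induction medium to eight half-log concentrations topping at 100 uM (0.5% DMSO vehicle). CCND2 mRNA was quantified by TaqMan qRT-PCR, normalised to ACTB, GAPDH and POLR2A, and fitted bidirectionally against DMSO.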

Read-out in assay [4]: Cyclin Dependent Kinase Inhibitor 1A (CDKN1A), CDKN1A (gene 1026)
The assay can be described thus: LTEA_HepaRG_CDKN1A: Life Technologies and Expression Analysis (LTEA) Assay for Cyclin Dependent Kinase Inhibitor 1A (CDKN1A) using HepaRG (AID 2283450). The essentials: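 HepaRG, 48 h dosing, 8-pt half-log series from 100 uM top, 0.5% DMSO vehicle, duplicates. Readout: TaqMan qRT-PCR of CDKN1A transcript, housekeeping-normalized (ACTB, GAPDH, POLR2A). Up/down curve fit relative to DMSO.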

Read-out in assay [5]: catalase (CAT), CAT (gene 847)
Put plainly: LTEA_HepaRG_CAT: Life Technologies and Expression Analysis (LTEA) Assay for catalase (CAT) using HepaRG (AID 2283452). An outline of the steps: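 Differentiated HepaRG cells in serum-free induction medium were dosed 48 h in duplicate, eight half-log concentrations from 100 uM in 0.5% DMSO. Transcript measured by TaqMan qRT-PCR, normalised to ACTB/GAPDH/POLR2A, fitted bidirectionally against DMSO.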

Read-out in assay [6]: flavin-containing dimethylaniline monooxygenases 3 (FMO3), FMO3 (gene 2328)
Put plainly: LTEA_HepaRG_FMO3: Life Technologies and Expression Analysis (LTEA) Assay for flavin-containing dimethylaniline monooxygenases 3 (FMO3) using HepaRG (AID 2283453). The essentials:
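HepaRG, 48 h exposure, 8-pt half-log series from 100 uM, 0.5% DMSO vehicle, duplicates; FMO3 transcript by Fluidigm TaqMan qRT-PCR, housekeeping-normalized; gain/loss fit vs DMSO.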

Read-out in assay [7]: Cytochrome P450 (CYP1A1), CYP1A1 (gene 1543)
Put plainly: LTEA_HepaRG_CYP1A1: Life Technologies and Expression Analysis (LTEA) Assay for Cytochrome P450 (CYP1A1) using HepaRG (AID 2283454). An outline of the steps: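 qRT-PCR read-out: CYP1A1 transcript normalized to three housekeeping genes, fitted bidirectionally against 0.5% DMSO vehicle baseline. Human HepaRG cells, 48 h chemical exposure, 8-point half-log series topping at 100 uM.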

Read-out in assay [8]: CFLAR gene, CFLAR (gene 8837)
Put plainly: LTEA_HepaRG_CFLAR: Life Technologies and Expression Analysis (LTEA) Assay for CFLAR gene using HepaRG (AID 2283455). The essentials:
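HepaRG cells were plated for 48 h, switched to serum-free induction medium, then exposed in duplicate for 48 h to 8 concentrations (top 100 uM, half-log steps, 0.5% DMSO). CFLAR mRNA was measured by qRT-PCR, normalized to ACTB, GAPDH and POLR2A.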

Read-out in assay [9]: Forkhead box O1 (FOXO1), FOXO1 (gene 2308)
The assay can be described thus: LTEA_HepaRG_FOXO1: Life Technologies and Expression Analysis (LTEA) Assay for Forkhead box O1 (FOXO1) using HepaRG (AID 2283456). An outline of the steps:
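Differentiated human HepaRG cells in serum-free induction medium were exposed in duplicate for 48 h to eight half-log concentrations (top 100 uM, 0.5% DMSO). FOXO1 mRNA was measured by TaqMan qRT-PCR, normalised to ACTB, GAPDH and POLR2A, and fitted bidirectionally against DMSO.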

Read-out in assay [10]: growth arrest and DNA damage 45 (GADD45A), GADD45A (gene 1647)
Put plainly: LTEA_HepaRG_GADD45A: Life Technologies and Expression Analysis (LTEA) Assay for growth arrest and DNA damage 45 (GADD45A) using HepaRG (AID 2283458). The essentials: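 Human HepaRG liver cells are treated in duplicate for 48 h with chemicals in 0.5% DMSO, highest concentration 100 uM. Expression is read by qRT-PCR and analyzed in both directions against vehicle.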

Read-out in assay [11]: Forkhead box O3 (FOXO3), FOXO3 (gene 2309)
Put plainly: LTEA_HepaRG_FOXO3: Life Technologies and Expression Analysis (LTEA) Assay for Forkhead box O3 (FOXO3) using HepaRG (AID 2283459). The essentials:
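Differentiated human HepaRG cells in serum-free induction medium were exposed in duplicate for 48 h to eight half-log concentrations up to 100 uM in 0.5% DMSO. FOXO3 mRNA was quantified by qRT-PCR, normalized to ACTB, GAPDH and POLR2A, with bidirectional fitting versus DMSO.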

Read-out in assay [12]: ABC Transporter (ABCB1), ABCB1 (gene 5243)
The assay can be described thus: LTEA_HepaRG_ABCB1: Life Technologies and Expression Analysis (LTEA) Assay for ABC Transporter (ABCB1) using HepaRG (AID 2283460). The essentials: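 Differentiated human HepaRG cells, plated 48 h then switched to serum-free induction medium, were exposed in duplicate to eight half-log concentrations up to 100 uM in 0.5% DMSO for 48 h. ABCB1 mRNA was measured by TaqMan qRT-PCR, normalized to ACTB/GAPDH/POLR2A.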

Read-out in assay [13]: growth arrest and DNA damage 45 (GADD45B), GADD45B (gene 4616)
Put plainly: LTEA_HepaRG_GADD45B: Life Technologies and Expression Analysis (LTEA) Assay for growth arrest and DNA damage 45 (GADD45B) using HepaRG (AID 2283461). The essentials:
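qRT-PCR read-out (Fluidigm TaqMan, housekeeping-normalized) of mRNA change in human HepaRG cells after 48 h chemical exposure; 8-point curve, top 100 uM, half-log steps, 0.5% DMSO vehicle; gain or loss fitted relative to DMSO baseline.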

Read-out in assay [14]: ABC Transporter (ABCC3), ABCC3 (gene 8714)
Put plainly: LTEA_HepaRG_ABCC3: Life Technologies and Expression Analysis (LTEA) Assay for ABC Transporter (ABCC3) using HepaRG (AID 2283462). An outline of the steps: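 qRT-PCR read-out of ABCC3 transcript, normalized to three housekeeping genes (ACTB, GAPDH, POLR2A), after 48 h chemical exposure of human HepaRG cells. Eight half-log concentrations, highest 100 uM, in 0.5% DMSO; gain or loss fitted relative to DMSO baseline.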

Read-out in assay [15]: ABC Transporter (ABCB11), ABCB11 (gene 8647)
The assay can be described thus: LTEA_HepaRG_ABCB11: Life Technologies and Expression Analysis (LTEA) Assay for ABC Transporter (ABCB11) using HepaRG (AID 2283463). An outline of the steps: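 Differentiated human HepaRG cells were exposed for 48 h in serum-free induction medium to eight half-log concentrations up to 100 uM in 0.5% DMSO. ABCB11 mRNA was quantified by qRT-PCR, normalized to ACTB, GAPDH and POLR2A, and fitted bidirectionally versus DMSO.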

Read-out in assay [16]: ABC Transporter (ABCC2), ABCC2 (gene 1244)
Put plainly: LTEA_HepaRG_ABCC2: Life Technologies and Expression Analysis (LTEA) Assay for ABC Transporter (ABCC2) using HepaRG (AID 2283464). The essentials: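 qRT-PCR (TaqMan, Fluidigm array) read-out of ABCC2 mRNA, normalized to three housekeeping genes. Differentiated HepaRG cells were treated 48 h in serum-free induction medium with 8-point half-log series from 100 uM in 0.5% DMSO; curves fitted bidirectionally relative to DMSO.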

Read-out in assay [17]: Broad substrate specificity ATP-binding cassette transporter ABCG2 (Homo sapiens) (UniProt Q9UNQ0)
The assay can be described thus: LTEA_HepaRG_ABCG2: Life Technologies and Expression Analysis (LTEA) Assay for ABC Transporter (ABCG2) using HepaRG (AID 2283465). An outline of the steps:
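Differentiated HepaRG cells in serum-free induction medium were exposed for 48 h, in duplicate, to eight half-log concentrations up to 100 uM in 0.5% DMSO. ABCG2 mRNA was measured by TaqMan qRT-PCR, normalized to ACTB, GAPDH and POLR2A, and fitted bidirectionally versus DMSO.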

Read-out in assay [18]: ATP-citrate lyase (ACLY), ACLY (gene 47)
Put plainly: LTEA_HepaRG_ACLY: Life Technologies and Expression Analysis (LTEA) Assay for ATP-citrate lyase (ACLY) using HepaRG (AID 2283466). An outline of the steps:
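Differentiated human HepaRG cells in serum-free induction medium exposed 48 h, in duplicate, to eight half-log concentrations from 100 uM top in 0.5% DMSO; ACLY mRNA measured by qRT-PCR, normalized to ACTB, GAPDH, POLR2A, fitted bidirectionally versus DMSO.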

Read-out in assay [19]: Cyclin D1 (CCND1), CCND1 (gene 595)
The assay can be described thus: LTEA_HepaRG_CCND1: Life Technologies and Expression Analysis (LTEA) Assay for Cyclin D1 (CCND1) using HepaRG (AID 2283451). The essentials:
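qRT-PCR (Fluidigm 96.96 array) read-out of transcript level, housekeeping-normalized (ACTB/GAPDH/POLR2A). HepaRG cells, 48 h chemical exposure, 8-point half-log series from 100 uM, 0.5% DMSO vehicle; gain or loss relative to DMSO baseline.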

Calls of active or inactive are those of the source. The calls were made as follows: active = hit-call score of the fitted dose curve at least 0.9, where 1 is the maximum; inactive = score below 0.9.

Data on four compounds can be found in PubChem BioAssay (EPA / NIEHS).

Broad substrate specificity ATP-binding cassette transporter ABCG2 (Homo sapiens), sequence (Q9UNQ0 whole entry, looked up): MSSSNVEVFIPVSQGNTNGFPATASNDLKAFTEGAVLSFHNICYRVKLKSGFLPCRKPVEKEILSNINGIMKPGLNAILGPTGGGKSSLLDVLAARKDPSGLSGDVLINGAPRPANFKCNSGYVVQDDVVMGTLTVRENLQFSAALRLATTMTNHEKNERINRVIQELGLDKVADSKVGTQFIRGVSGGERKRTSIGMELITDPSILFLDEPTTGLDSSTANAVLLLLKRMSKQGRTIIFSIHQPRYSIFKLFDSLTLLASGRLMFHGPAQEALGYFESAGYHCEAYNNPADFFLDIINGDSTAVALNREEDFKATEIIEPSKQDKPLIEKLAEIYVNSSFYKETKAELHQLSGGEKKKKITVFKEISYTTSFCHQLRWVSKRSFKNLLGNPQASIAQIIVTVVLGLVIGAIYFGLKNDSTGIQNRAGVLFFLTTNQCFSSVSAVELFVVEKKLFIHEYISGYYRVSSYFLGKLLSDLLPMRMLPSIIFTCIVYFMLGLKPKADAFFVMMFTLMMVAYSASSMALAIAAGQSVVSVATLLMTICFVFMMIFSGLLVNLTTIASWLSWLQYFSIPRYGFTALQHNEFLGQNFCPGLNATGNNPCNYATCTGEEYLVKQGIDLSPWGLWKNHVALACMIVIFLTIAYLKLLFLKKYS
Fatty acid synthase (Homo sapiens), sequence (P49327 whole entry, looked up): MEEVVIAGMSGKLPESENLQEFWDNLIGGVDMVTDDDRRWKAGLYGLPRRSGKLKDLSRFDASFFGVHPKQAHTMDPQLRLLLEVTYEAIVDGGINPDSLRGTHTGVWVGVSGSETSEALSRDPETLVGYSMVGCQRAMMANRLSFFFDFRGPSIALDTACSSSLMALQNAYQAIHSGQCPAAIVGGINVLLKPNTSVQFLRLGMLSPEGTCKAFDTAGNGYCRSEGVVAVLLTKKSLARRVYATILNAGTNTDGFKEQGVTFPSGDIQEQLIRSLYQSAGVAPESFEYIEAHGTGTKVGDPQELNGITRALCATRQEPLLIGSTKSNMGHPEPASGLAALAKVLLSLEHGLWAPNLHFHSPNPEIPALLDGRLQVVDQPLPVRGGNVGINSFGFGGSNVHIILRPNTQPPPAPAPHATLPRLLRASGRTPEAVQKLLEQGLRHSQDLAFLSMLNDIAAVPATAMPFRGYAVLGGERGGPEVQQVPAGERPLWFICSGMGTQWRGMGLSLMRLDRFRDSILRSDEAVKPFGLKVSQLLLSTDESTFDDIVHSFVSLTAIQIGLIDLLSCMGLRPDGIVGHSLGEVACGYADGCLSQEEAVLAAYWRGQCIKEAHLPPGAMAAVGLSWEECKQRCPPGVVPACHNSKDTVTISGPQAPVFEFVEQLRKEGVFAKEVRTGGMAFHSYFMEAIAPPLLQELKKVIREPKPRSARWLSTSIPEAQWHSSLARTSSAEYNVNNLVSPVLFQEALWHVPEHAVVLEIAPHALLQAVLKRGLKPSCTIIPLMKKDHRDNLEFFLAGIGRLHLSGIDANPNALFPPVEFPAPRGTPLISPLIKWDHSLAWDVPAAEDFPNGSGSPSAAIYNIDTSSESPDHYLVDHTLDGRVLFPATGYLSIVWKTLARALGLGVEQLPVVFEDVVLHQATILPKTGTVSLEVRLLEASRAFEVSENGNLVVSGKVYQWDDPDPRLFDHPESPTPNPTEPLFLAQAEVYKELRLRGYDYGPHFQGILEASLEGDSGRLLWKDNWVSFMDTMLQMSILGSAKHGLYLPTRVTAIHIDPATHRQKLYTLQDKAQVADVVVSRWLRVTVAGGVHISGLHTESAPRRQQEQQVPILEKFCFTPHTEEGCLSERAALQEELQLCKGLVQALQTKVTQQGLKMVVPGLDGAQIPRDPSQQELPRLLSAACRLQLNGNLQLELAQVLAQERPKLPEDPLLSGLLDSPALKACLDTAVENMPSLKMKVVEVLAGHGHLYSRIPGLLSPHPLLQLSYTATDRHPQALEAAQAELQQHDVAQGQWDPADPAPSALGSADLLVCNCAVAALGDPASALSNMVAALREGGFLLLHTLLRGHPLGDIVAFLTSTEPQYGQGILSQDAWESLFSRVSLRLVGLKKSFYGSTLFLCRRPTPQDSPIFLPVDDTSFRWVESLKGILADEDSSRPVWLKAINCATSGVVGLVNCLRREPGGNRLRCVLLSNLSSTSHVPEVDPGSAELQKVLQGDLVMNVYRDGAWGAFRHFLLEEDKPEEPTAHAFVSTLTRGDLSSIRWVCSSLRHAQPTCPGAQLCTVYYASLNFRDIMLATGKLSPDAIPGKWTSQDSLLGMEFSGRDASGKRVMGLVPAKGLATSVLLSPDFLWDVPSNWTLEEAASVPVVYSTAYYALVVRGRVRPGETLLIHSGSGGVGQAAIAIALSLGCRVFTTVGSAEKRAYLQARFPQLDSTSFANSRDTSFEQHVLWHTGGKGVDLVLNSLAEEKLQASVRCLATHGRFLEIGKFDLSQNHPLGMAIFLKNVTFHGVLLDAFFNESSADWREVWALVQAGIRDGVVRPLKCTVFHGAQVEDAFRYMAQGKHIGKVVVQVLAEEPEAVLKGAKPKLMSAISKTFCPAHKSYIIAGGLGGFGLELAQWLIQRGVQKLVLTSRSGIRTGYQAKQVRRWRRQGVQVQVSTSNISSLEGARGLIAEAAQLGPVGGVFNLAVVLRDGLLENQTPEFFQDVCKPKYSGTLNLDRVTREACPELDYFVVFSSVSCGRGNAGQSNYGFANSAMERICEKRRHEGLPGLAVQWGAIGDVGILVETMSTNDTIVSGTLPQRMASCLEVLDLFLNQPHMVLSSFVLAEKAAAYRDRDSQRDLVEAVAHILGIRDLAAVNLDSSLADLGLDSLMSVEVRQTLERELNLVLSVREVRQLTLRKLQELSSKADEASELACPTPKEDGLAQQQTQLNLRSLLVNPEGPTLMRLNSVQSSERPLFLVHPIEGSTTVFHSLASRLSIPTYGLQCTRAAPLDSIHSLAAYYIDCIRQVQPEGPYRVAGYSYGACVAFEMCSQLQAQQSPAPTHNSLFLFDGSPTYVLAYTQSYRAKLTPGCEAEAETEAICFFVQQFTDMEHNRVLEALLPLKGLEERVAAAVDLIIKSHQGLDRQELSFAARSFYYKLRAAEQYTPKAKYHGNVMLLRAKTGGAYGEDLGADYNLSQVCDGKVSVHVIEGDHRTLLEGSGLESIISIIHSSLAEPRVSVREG

Usually AC50 stands for the concentration giving half of the maximal activity seen. For `Cc1oc(-c2ccccc2)nc1CCOc1cccc2c1ccn2CCC(=O)O`, the AC50 was 87.9 µM (active) in assay [1]; 11.9 µM (active) in assay [2]; 71.2 µM (active) in assay [4]; 88.3 µM (active) in [5]; 76.7 µM (active) in assay [6]; 10.7 µM (active) in [8]. In addition, the AC50 in assay [9] was 85.6 µM (active); in [10], 75.2 µM (active); in assay [12] it was 81.3 µM (active); in assay [13], 75.8 µM (active); in assay [15] it was 93.7 µM (active); in assay [17], 40.2 µM (active). In addition, the AC50 in [18] is 38.7 µM (active). Moreover, the call in [3], in assay [7], in [11], in assay [14] and in assay [16] was inactive.

In the case of `CCOC(=O)CCC(=O)OCC`, in assay [1], the AC50 is 85.1 µM (active). Moreover, the result in assay [2], in assay [3], in [4], in assay [5], in assay [6] and in assay [7] was inactive. Further, the call in [8], in assay [9], in assay [10], in assay [11], in assay [12] and in [13] was inactive. Besides, the compound was called inactive in assay [14], in assay [17] and in [18].

With `O=[N+]([O-])C(CO)(CO)CO`, the call in assay [1], in [2], in assay [3], in assay [4], in assay [19] and in assay [5] was inactive. Moreover, the call in [6], in [9], in [10], in assay [12], in assay [13] and in assay [14] was inactive. For the same compound, in assay [17], the compound was called inactive. In addition, the AC50 in assay [7] is 25.3 µM (active).

Regarding `Cc1c(C(=O)O)c(O)cc2c1C(=O)c1c(O)c([C@@H]3O[C@H](CO)[C@@H](O)[C@H](O)[C@H]3O)c(O)c(O)c1C2=O`, the call in assay [1], in [2], in [3], in assay [4], in [5] and in assay [6] was inactive. For the same compound, the compound was called inactive in assay [7], in assay [8], in assay [9], in assay [10], in assay [11] and in assay [12]. Besides, the outcome in [13], in assay [14], in assay [17] and in assay [18] was inactive.
